According to PubChem BioAssay:
Activity calls are given as the source filed them.

What was measured:
[1] = system: Plasmodium falciparum Sir2 (PF13_0152, Sir2A); assay: pfSir2 binders on small-molecule microarrays, primary screen, biochemical, small-molecule microarray, 635 nm fluorescence (AID 1098); conditions: small-molecule microarray binding, fluorescence 635 nm; higher = more signal;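 further: score merges spot fluorescence intensity with its signal-to-noise ratio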
[2] = small-molecule microarray binders of probe aDKK1, primary screen, biochemical, biotinylated probe, 635/667 nm fluorescence (AID 1099); conditions: higher = more signal;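 further: score merges 667nm spot fluorescence with signal to noise across triplicate slides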
[3] = small-molecule microarray binders of probe aCHRDL2, primary screen, biochemical, biotinylated probe, 635/667 nm fluorescence (AID 1100); conditions: higher = more signal
[4] = splicing luciferase reporter signal modulators, primary screen, spliceosome inhibition project, cell-based, HEK293, splice +/- reporter (AID 1101); conditions: luminescence, 24 h, higher = more signal, called active from +8 up or from −8 down;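 further: HEK293 cells carrying a splicing-competent luciferase reporter gene; test concentration not given here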
[5] = biological target: Fibroblast growth factor 10 (Homo sapiens) (UniProt O15520); assay: FGF10 binders on small-molecule microarrays, primary screen, biochemical, small-molecule microarray, 635 nm fluorescence (AID 1102); conditions: FGF10 binding, fluorescence 635 nm, higher = more signal
Chain of Fibroblast growth factor 10 (Homo sapiens) (O15520 whole entry, looked up): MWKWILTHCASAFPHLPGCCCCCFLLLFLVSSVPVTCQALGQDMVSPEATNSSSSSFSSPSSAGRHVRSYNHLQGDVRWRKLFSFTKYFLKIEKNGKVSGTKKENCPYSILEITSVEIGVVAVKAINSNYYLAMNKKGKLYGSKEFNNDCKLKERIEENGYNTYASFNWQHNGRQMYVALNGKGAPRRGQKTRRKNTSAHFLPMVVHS

[6] = system: glycogen synthase kinase-3 (GSK3A per assay name; protocol says GSK3B); assay: GSK3 binders on small-molecule microarrays, primary screen, biochemical, small-molecule microarray, 635 nm fluorescence, GSK3A (AID 1103); conditions: small-molecule microarray binding, fluorescence 635 nm; higher = more signal; further: the record names both GSK3A and GSK3B
[7] = biological target: Epidermal growth factor receptor (Homo sapiens) (UniProt P00533); assay: EGFR binders on small-molecule microarrays, primary screen, biochemical, small-molecule microarray, 635 nm fluorescence (AID 1104); conditions: EGFR binding, higher = more signal;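 further: score merges 667 nm emission intensity with spot signal to noise over triplicate slides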
Chain of Epidermal growth factor receptor (Homo sapiens) (P00533 whole entry, looked up): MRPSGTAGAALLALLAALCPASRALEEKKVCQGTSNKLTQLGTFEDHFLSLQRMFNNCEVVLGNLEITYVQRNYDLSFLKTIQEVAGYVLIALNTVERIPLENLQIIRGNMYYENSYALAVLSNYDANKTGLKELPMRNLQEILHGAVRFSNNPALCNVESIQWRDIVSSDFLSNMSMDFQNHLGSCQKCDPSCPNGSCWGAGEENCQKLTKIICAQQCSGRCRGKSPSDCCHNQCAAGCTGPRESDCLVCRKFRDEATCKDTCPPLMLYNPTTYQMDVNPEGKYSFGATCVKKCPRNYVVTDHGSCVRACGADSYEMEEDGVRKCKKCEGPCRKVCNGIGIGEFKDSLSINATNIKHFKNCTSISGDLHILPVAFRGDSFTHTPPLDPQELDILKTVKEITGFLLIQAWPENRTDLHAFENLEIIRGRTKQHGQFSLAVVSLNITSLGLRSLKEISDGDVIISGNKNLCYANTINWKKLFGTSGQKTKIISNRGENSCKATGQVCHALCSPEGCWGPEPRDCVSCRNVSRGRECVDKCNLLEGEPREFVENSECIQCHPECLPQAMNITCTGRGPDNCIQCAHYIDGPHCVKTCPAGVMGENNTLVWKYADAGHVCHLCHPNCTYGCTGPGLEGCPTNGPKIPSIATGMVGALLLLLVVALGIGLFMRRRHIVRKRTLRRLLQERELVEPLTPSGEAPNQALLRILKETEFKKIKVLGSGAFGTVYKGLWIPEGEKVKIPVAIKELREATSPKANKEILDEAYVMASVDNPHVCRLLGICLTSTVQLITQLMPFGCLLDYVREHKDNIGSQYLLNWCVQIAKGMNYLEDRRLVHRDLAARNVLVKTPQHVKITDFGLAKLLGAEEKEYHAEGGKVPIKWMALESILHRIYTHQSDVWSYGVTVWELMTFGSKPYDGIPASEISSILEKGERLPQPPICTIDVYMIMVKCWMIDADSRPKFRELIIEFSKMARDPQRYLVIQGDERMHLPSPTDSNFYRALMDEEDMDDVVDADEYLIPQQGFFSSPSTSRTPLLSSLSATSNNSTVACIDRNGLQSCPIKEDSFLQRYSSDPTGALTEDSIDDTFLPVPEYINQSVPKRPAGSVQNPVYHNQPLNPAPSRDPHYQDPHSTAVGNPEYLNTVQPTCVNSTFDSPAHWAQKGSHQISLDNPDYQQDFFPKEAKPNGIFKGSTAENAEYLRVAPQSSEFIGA

[8] = biological target: Follistatin-related protein 3 (Homo sapiens) (UniProt O95633); assay: FSTL3 binders on small-molecule microarrays, primary screen, biochemical, small-molecule microarray, 635 nm fluorescence (AID 1105); conditions: FSTL3 binding, higher = more signal;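 further: score merges emission near 667 nm and signal to noise per printed spot across three slides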
Chain of Follistatin-related protein 3 (Homo sapiens) (O95633 whole entry, looked up): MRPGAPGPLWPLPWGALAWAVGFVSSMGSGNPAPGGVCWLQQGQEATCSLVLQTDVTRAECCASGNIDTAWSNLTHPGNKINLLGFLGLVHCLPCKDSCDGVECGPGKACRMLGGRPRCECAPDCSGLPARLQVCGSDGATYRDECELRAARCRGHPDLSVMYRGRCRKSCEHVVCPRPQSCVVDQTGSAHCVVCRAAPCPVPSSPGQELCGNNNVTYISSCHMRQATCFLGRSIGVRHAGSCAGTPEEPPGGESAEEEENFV

[9] = biological target: Dickkopf-related protein 1 (Homo sapiens) (UniProt O94907); assay: DKK1 binders on small-molecule microarrays, primary screen, biochemical, small-molecule microarray, 635 nm fluorescence scan (AID 1106); conditions: DKK1 binding, higher = more signal;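 further: score merges emission near 667 nm with signal to noise over three replicate slides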
Chain of Dickkopf-related protein 1 (Homo sapiens) (O94907 whole entry, looked up): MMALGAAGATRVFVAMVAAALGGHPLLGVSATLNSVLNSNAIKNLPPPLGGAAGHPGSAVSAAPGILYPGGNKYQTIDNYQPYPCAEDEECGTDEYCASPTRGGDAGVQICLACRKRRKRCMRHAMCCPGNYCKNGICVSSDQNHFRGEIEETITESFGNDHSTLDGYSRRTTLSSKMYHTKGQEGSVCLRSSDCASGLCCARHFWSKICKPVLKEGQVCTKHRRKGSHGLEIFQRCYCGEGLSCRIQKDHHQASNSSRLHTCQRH

[10] = system: Inhibin beta A chain (activin A); assay: INHBA (activin A) binders on microarrays, primary screen, biochemical, small-molecule microarray, 635 nm fluorescence scan (AID 1107); conditions: small-molecule microarray binding, higher = more signal;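 further: mouse activin A protein probed at 4.33 µg/mL on printed slides; score merges bound-protein fluorescence near 667 nm with spot signal-to-noise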
[11] = system: Human papillomavirus type 1a protein E7 (residues 44-93); assay: HPV1a E7 fragment binders on microarrays, primary screen, biochemical, small-molecule microarray, residues 44-93, 635 nm fluorescence (AID 1108); conditions: small-molecule microarray binding, fluorescence 635 nm; higher = more signal;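 further: E7 fragment applied at 1 µg/mL in TBST for 1 h at 4 C; score combines spot fluorescence with its signal to noise ratio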
[12] = modulators of HCV replicon luciferase signal, primary screen, HCV replication inhibitor project, Huh7 cells, luciferase reporter (AID 1109); conditions: 48 h, higher = more signal;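 further: huh7 hepatoma cells harbouring a luciferase neomycin HCV replicon reporter; luciferase luminescence as measure of HCV replicon replication; test concentration not given here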
[13] = biological target: Left-right determination factor 2 (Homo sapiens) (UniProt O00292); assay: LEFTY2 binders on small-molecule microarrays, primary screen, biochemical, small-molecule microarray, 635 nm fluorescence scan (AID 1110); conditions: LEFTY2 binding, higher = more signal
Chain of Left-right determination factor 2 (Homo sapiens) (O00292 whole entry, looked up): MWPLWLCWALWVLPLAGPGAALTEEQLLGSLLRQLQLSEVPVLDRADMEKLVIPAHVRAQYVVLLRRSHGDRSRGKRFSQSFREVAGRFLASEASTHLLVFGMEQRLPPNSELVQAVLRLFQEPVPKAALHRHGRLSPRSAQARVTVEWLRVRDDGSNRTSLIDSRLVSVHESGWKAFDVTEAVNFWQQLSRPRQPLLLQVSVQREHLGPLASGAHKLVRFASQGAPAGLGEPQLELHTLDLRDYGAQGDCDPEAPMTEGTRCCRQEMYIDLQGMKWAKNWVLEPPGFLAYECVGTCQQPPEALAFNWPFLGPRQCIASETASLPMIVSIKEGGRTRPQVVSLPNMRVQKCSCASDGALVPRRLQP

[14] = biological target: Calmodulin-1 (Homo sapiens) (UniProt P0DP23); assay: CALM1 binders on microarrays, EGTA buffer, profiling panel, biochemical, small-molecule microarray, Cy5-labelled CALM1 (AID 1111); conditions: Cy5-CALM1 binding fluorescence, higher = more signal;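 further: labelled calmodulin applied in Tris saline Tween buffer holding calcium plus EGTA and DTT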
[15] = biological target: Calmodulin-1 (Homo sapiens) (UniProt P0DP23); assay: calcium-bound CALM1 binders on microarrays, profiling panel, artefact control for SMM control-protein annotation, biochemical, small-molecule microarray, Cy5-labelled CALM1, plus calcium (AID 1112); conditions: Cy5-CALM1 binding fluorescence, higher = more signal;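 further: score merges spot fluorescence with signal to noise from triplicate slides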
[16] = small-molecule microarray binders of probe aWnt5a, primary screen, biochemical, biotinylated probe, 635/667 nm fluorescence (AID 1113); conditions: higher = more signal;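 further: score merges 667 nm fluorescence intensity with signal-to-noise per printed feature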
[17] = small-molecule microarray binders of probe aShh, primary screen, biochemical, biotinylated probe, 635/667 nm fluorescence (AID 1114); conditions: higher = more signal;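 further: probe is biotin-labelled aShh protein from a stem cell growth factor screen; measures binding of labelled protein to compounds printed on the slide; score merges feature fluorescence at 667 nm with signal-to-noise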
[18] = small-molecule microarray binders of probe aNog, primary screen, biochemical, biotinylated probe, 635/667 nm fluorescence (AID 1115); conditions: higher = more signal;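 further: probe is biotinylated aNog protein used at 0.15 µg/mL for 1 h at 4 C; z-score combines 667 nm fluorescence of each spot with its signal to noise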
[19] = biological target: Torsin-1A-interacting protein 1 (Homo sapiens) (UniProt Q5JTV8); assay: LAP1 binders from COS7 cell lysate, primary screen, small-molecule microarray, 635/667 nm fluorescence (AID 1116); conditions: COS7-hLAP1 lysate binding, 635 nm fluorescence, higher = more signal
Chain of Torsin-1A-interacting protein 1 (Homo sapiens) (Q5JTV8 whole entry, looked up): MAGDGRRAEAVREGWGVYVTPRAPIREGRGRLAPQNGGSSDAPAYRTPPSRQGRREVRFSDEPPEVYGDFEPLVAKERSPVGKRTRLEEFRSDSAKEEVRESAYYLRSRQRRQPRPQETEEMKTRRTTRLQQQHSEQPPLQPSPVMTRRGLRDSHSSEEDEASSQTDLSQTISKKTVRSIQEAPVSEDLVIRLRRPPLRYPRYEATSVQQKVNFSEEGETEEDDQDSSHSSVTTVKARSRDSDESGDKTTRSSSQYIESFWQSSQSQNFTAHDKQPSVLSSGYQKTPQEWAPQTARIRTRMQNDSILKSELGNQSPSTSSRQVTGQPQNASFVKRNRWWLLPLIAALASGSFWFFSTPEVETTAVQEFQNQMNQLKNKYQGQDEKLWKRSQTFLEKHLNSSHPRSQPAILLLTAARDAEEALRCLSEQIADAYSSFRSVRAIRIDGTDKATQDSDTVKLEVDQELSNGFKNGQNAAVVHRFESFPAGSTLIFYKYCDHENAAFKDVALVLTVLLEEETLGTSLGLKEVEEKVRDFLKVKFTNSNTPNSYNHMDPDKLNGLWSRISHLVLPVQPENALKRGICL

[20] = biological target: Alpha-bungarotoxin (Bungarus multicinctus) (UniProt P60615); assay: alpha-bungarotoxin binders on microarray, profiling panel, artefact control for SMM control protein annotation, biochemical, small-molecule microarray, Alexa647 label, 635/667 nm fluorescence (AID 1117); conditions: alpha-BTX-A647 binding fluorescence, higher = more signal
Chain of Alpha-bungarotoxin (Bungarus multicinctus) (P60615 whole entry, looked up): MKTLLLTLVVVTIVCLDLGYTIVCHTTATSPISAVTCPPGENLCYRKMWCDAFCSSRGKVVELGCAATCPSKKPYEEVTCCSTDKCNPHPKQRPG

Row | SMILES | composite z-score [1] | composite z-score [2] | composite z-score [3] | z-score [4] | composite z-score [5] | composite z-score [6] | composite z-score [7] | composite z-score [8] | composite z-score [9] | composite z-score [10] | composite z-score [11] | z-score [12] | composite z-score [13] | composite z-score [14] | composite z-score [15] | composite z-score [16] | composite z-score [17] | composite z-score [18] | composite z-score [19] | composite z-score [20]
1 | O[C@@H](Cc1ccccc1)[C@H]1C2C=CCCC(c3ccccc3)=C2CN1Cc1cccc(Cl)c1 (stereo not given in full) | 0.0167 | -0.0232 | 0.7 | -0.205 (inactive) | 0.653 | 0.913 | 0.21 | 0.847 | 0.473 | 0.264 | 0.921 | -2.27 | 0.286 | -0.118 | -0.264 | -0.157 | -0.0243 | 0.14 | 0.464 | 0.475
2 | CC(=O)OC[C@H]1O[C@H](CCON=C(C)CCC(=O)OC[C@H]2O[C@H](C#Cc3ccccc3)C=C[C@@H]2Oc2ccc(C)cc2)C=C[C@@H]1OC(C)=O | 0.825 | -0.304 | -0.632 | -0.35 (inactive) | 0.167 | -0.219 | 0.259 | 0.521 | 0.495 | 0.659 | -0.187 | -0.0572 | 0.977 | -0.367 | -0.5 | -0.131 | -0.138 | -0.423 | 0.245 | 1.24
3 | CC(C)=NOCc1cccc(-c2cc(-c3ccccc3)no2)c1 | 0.379 | -0.208 | -0.609 | 0.342 (inactive) | 0.637 | 0.787 | -0.137 | 0.597 | 0.494 | -0.21 | 0.332 | -0.149 | 0.71 | 0.0463 | -0.823 | -0.0874 | 0.0952 | -0.161 | 0.237 | 0.553
4 | CCc1cc2c(nc1CC)CCN(CCC(C)=NOC(C)CN1CCCc3nc(C)c(C)cc31)C2 (stereo not given) | 1.05 | 0.612 | -0.242 | 0.211 (inactive) | 1.04 | 1.06 | 1.16 | 1.32 | 1.03 | 1.59 | 1.13 | -2.1 | 0.482 | 0.276 | -0.544 | 0.245 | 1.38 | 0.774 | 0.849 | 1.21
5 | COC(=O)[C@H](C)NC(=O)CCC1CC(OC(=O)NCc2cccc3ccccc23)CC2(CCCC(COC(=O)NCC3CCCCC3)O2)O1 (stereo not given in full) | 0.534 | -0.0762 | -0.86 | -0.397 (inactive) | 1.47 | 1.36 | 1.15 | 1.08 | 0.528 | -0.564 | 1.32 | -0.411 | 0.776 | 0.708 | -0.798 | -0.174 | -0.0035 | -0.501 | 0.587 | 0.585
6 | COC(=O)CC1OC1[C@H](C)[C@@H](OC)C(C)C (stereo not given in full) | 0.505 | -0.0977 | -0.111 | 0.743 (inactive) | 0.142 | -0.792 | 0.335 | 0.0479 | 0.82 | 1.32 | -0.792 | -0.0397 | 0.389 | -0.723 | -1.26 | -0.1 | -0.147 | -0.487 | 0.601 | 0.93
7 | CC(CCC(=O)OC[C@H]1O[C@H](C#Cc2ccccc2)C=C[C@@H]1Oc1ccc(C)cc1)=NOC[C@@H](O)COCc1ccco1 | 1.33 | -0.627 | -0.044 | -0.0928 (inactive) | -3.07 | -1.25 | -3.58 | -3.18 | -2.09 | -2.69 | -0.412 | -0.635 | -5.42 | -1.49 | -1.96 | -0.426 | -0.206 | -0.732 | -1.87 | -0.818
8 | COC(=O)[C@@]1(Cc2ccc(F)cc2)[C@H]2c3cc(C(=O)N(C)C)n(Cc4ccc(OC)c(OC)c4)c3C[C@H]2CN1C(=O)c1ccccc1 | -0.236 | 1.08 | 0.43 | -3.2 (inactive) | 0.495 | -1.21 | 0.278 | -0.32 | -0.686 | 0.939 | 0.0897 | -1.44 | -0.137 | 0.482 | 0.0167 | 0.0833 | 0.299 | 0.338 | 0.0894 | 0.0611
